This is part of a sample that, as a whole, favours compounds with a hit. Of some 83,000 tested, about 20% had one in any assay.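 Each cell line was grown in a 96-well plate and treated with one concentration of compound for 48 hours. Values below 10 were considered active.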 Values without a mark were called inactive. Active and inactive are the calls of the source.
How the values were obtained:
Assay in all cases: NCI-60 one-dose screen, 48 h (100 = growth as untreated, 0 = no growth, -100 = all killed)
Conditions in all cases: 10 µM unless noted
[1] = tested on: DU-145 prostate
[2] = tested on: K-562 leukemia
[3] = tested on: MALME-3M melanoma
[4] = tested on: RXF 393 renal
[5] = tested on: SF-268 CNS
[6] = tested on: SF-295 CNS
[7] = tested on: SF-539 CNS
[8] = tested on: UACC-257 melanoma
[9] = tested on: M14 melanoma

| SMILES | growth [1] | growth [2] | growth [3] | growth [4] | growth [5] | growth [6] | growth [7] | growth [8] | growth [9] |
| --- | --- | --- | --- | --- | --- | --- | --- | --- | --- |
| O=C(/C=C/c1ccc(-c2ccccc2)cc1)c1nc2ccccc2n1Cc1ccc(Br)cc1 | 80.5% | 36% | 44% | 35.3% | 62.9% | 21.9% | 17.7% | 67.4% | 74% |
| CSc1ccccc1NC(=O)c1ccc2nn(/C(C#N)=C/c3ccccn3)nc2c1 | -99.5% (active) | -10.1% (active) | -89% (active) | -95.8% (active) | 14.6% | -21.9% (active) | -93.1% (active) | -91% (active) | -88.1% (active) |
| COc1cc(CNC(=O)/C=C/c2ccc3c(c2)OCO3)ccc1OCc1cn(-c2ccc([N+](=O)[O-])cc2)nn1 | 103% | 92.8% | 87.6% | 72.2% | 86.9% | 88% | 79.8% | 91.5% | 92.9% |
| CSc1ccc(NC(=O)c2ccc3nn(/C(C#N)=C/c4ccccn4)nc3c2)cc1 | -100% (active) | -13.4% (active) | -89.4% (active) | -94.9% (active) | -40% (active) | -95.7% (active) | -95% (active) | -89.3% (active) | -86% (active) |
| O=C(/C=C/c1cccc(OCc2ccc(F)cc2)c1)c1nc2ccccc2[nH]1 | 70.3% | -14.6% (active) | 95.8% | 57.7% | 95.1% | 74.2% | 44.7% | 76.1% | 13.8% |
| O=C(/C=C/c1cccc(OCc2ccccc2)c1)c1nc2ccccc2[nH]1 | 55.9% | -8.72% (active) | 90.9% | 20.4% | 62.3% | 69.9% | -56.5% (active) | 70.1% | 1.55% (active) |
| N#Cc1c(-c2cccc(Cl)c2Cl)cc(-c2c[nH]c3ccccc23)[nH]c1=O | 68.1% | 30.1% | 54.4% | 36.8% | 89.7% | 51.7% | 68.1% | 101% | 34.7% |
| N#Cc1c(-c2cccc(O)c2O)cc(-c2ccc3ccccc3c2)[nH]c1=O | 57% | 67.1% | 59.1% | 39.3% | 58.6% | 83.6% | 28.8% | 99.9% | 65.1% |
| O=c1[nH]n(C(=S)N/N=C/c2ccccc2Cl)c(=O)c2ccccc12 | 15.1% | 4.54% (active) | 28.3% | -57.7% (active) | 28.5% | 15.9% | -20.2% (active) | 37.2% | -41.9% (active) |
| CC1CCCCN1CCCNC(=O)N/C(N)=N/c1nc2ccccc2s1 (stereo unspecified) | 72.1% | -27.6% (active) | -93.2% (active) | 5.45% (active) | 49.7% | 15.3% | -60.9% (active) | -86.8% (active) | -85.2% (active) |
| N#Cc1ccc(/C=N/NC(=O)c2[nH]c3ccc(Br)cc3c2-c2ccccc2)o1 | 8.4% (active) | 2.28% (active) | 22% | -2.8% (active) | 17.7% | 16% | -16.8% (active) | 13.6% | 12.1% |
| O=C(/C=C/c1ccc(-c2ccccc2)cc1)c1nc2ccccc2n1Cc1ccc(F)cc1 | 54.4% | 21.7% | 0% (active) | 13.6% | 62.4% | 40.4% | -15.9% (active) | 49.5% | 39.6% |
| COc1ccc([C@H](C)Nc2nc(Cl)nc3ccccc23)cc1 | 74.2% | 9.94% (active) | 66.5% | 78.3% | 76.6% | 20.2% | 68.3% | 48.2% | 78.8% |
| CCOc1ccc(-c2c(C#N)c(-c3ccc(Cl)cc3)nc3n[nH]c(-c4ccc(Cl)cc4)c23)cc1OC | 64.9% | 9.47% (active) | 46.7% | 47.4% | 72.9% | 75.7% | 62.6% | 54.4% | 60% |
| COc1cc(-c2cc(-c3cccc(OCC(=O)O)c3)[nH]c(=O)c2C#N)cc(OC)c1OC | 111% | 89.8% | 95.9% | 100% | 110% | 97.6% | 93% | 105% | 97.6% |
| N#Cc1c(-c2cccc3ccccc23)cc(-c2cccc(OCC(=O)O)c2)[nH]c1=O | 105% | 94.2% | 87.3% | 105% | 96.6% | 101% | 95.5% | 97.8% | 93.6% |
| O=C(O)c1ccc(-c2ccc(/C=N/NC(=O)c3[nH]c4ccc(Br)cc4c3-c3ccccc3)o2)cc1 | 38.8% | 7.51% (active) | 34.6% | -1.82% (active) | 10.5% | 6.58% (active) | -36.9% (active) | 45.5% | 0.786% (active) |
| COc1ccc2cc([C@H](C)C(=O)N/N=C/c3ccc(Br)cc3)ccc2c1 | 108% | 100% | 95.3% | 100% | 99.5% | 98.8% | 102% | 110% | 102% |
| C=C1CC[C@@H]2[C@]3(C)COC(c4cn[nH]c4-c4ccccc4)O[C@@H]3CC[C@@]2(C)[C@@H]1C/C=C1/C(=O)OCC1O (stereo partly specified) | 5.39% (active) | -10.2% (active) | -81.2% (active) | -59.4% (active) | 36.5% | 50.2% | -74.8% (active) | 13.5% | -17.5% (active) |
| N#Cc1c(-c2ccccc2Cl)cc(-c2ccc3ccccc3c2)[nH]c1=O | 49% | 62% | 12.9% | -6.69% (active) | 22.5% | 1.62% (active) | 16.5% | 70.3% | 25.1% |
| COc1ccc2nc(Nc3cccc(NC(=O)c4ccc(CN5CCCN(C)CC5)c(C(F)(F)F)c4)c3)ccc2c1 | -54.2% (active) | -18.6% (active) | -58.3% (active) | -82.9% (active) | -9.02% (active) | -53.9% (active) | -56.2% (active) | -34% (active) | -49.4% (active) |
| CC1=C(C(=O)c2ccccc2)C(c2ccc(-n3cncn3)cc2)n2c(nc3ccccc32)N1 (stereo unspecified) | 71.7% | 74.6% | 81% | 73.6% | 77.1% | 84% | 39.1% | 89.1% | 99.2% |
| CSc1ccc(C(=O)Nc2ccc3nn(/C(C#N)=C/c4ccccn4)nc3c2)cc1 | -97% (active) | -1.86% (active) | -82.1% (active) | -94.6% (active) | -26.3% (active) | -49% (active) | -88.3% (active) | -67.6% (active) | -76.8% (active) |
| N#Cc1c(-c2cccc(Cl)c2Cl)cc(-c2ccc3ccccc3c2)[nH]c1=O | 75.8% | 91.2% | 66% | 60.9% | 71.8% | 31.8% | 79.7% | 94.2% | 32.5% |
| Cc1ccc2c(N)c(C(=O)Nc3ccc(-c4ccccc4)cc3)sc2n1 | 88.4% | 36.9% | 65.5% | 30.5% | 101% | 45.6% | 67.7% | 61% | 73.2% |
| CC(=O)Nc1cccc(Nc2nccc(N[C@@H](C)c3ccccc3)n2)c1 | 24.8% | 7.64% (active) | 28.7% | 21.2% | 27.6% | -8.12% (active) | 9.09% (active) | 40.5% | 22.6% |
| CC1=C(C(=O)c2ccccc2)C(c2cccc(Cl)c2Cl)n2c(nc3ccccc32)N1 (stereo unspecified) | 58.1% | 61.4% | 57.9% | 42.8% | 43.6% | 63.3% | 16.6% | 76.2% | 81.8% |
| COc1ccc(-c2cc(C(=O)NCc3ccccc3)nn2-c2ccc(S(C)(=O)=O)cc2)cc1OC | 105% | 105% | 108% | 110% | 97.3% | 98.1% | 95.2% | 105% | 111% |
| N#Cc1c(-c2ccc(Br)cc2)nc2n[nH]c(-c3ccc(Br)cc3)c2c1-c1ccc(C(F)(F)F)cc1 | 26.2% | -9.32% (active) | -14.5% (active) | 46.7% | 34.7% | 1.6% (active) | 54.2% | 28.5% | 29.2% |

Reference: PubChem BioAssay (NCI)
